In PubChem BioAssay:
Results filed as inconclusive are left out. Calls of active or inactive are those of the source.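 The calls were made as follows, unless noted: active = viability at or below 30% in both replicate assays; inconclusive = viability at or below 30% in just one of the two assays; inactive = the rest.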

Assays:
[1] = Her2 expression decrease, cell viability multiplex – SKBR3 breast tumor cells, AlphaScreen, ATP viability, primary screen (AID 461;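 active = Her2 level under about 52% in both replicate screens, with viability over 70% of control, limit read from the data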;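 as to Her2 level: lower value means less Her2 protein in the cells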;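 as to viability: percent of carrier control wells set as 100% viability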); conditions: SKBR3 Her2 protein level, 18-24 h, measured here: SKBR3 viability, ATP luminescence, at 10 µM
[2] = target: Receptor tyrosine-protein kinase erbB-2 (Homo sapiens) (UniProt P04626); assay: as above; conditions: 18-24 h, at 10 µM, stronger effect = lower value
[3] = reduced viability of SK-BR-3 breast cancer cells – cell-based, 24 h, human, pilot screen (AID 572;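 active = viability at or below 10% of carrier control in both of two separate runs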;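 also: compound exposure lasted between 18 and 24 h rather than exactly 24 h; 100% = carrier-treated control wells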); conditions: SK-BR-3 viability, CellTiter-Glo luminescence, at 10 µM, stronger effect = lower value
[4] = HUVEC growth inhibition – cell-based, human, primary screen (AID 575); conditions: HUVEC proliferation, CellTiter-Glo luminescence, 72 h; at 10 µM; stronger effect = lower value;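 also: 100% = median of untreated cell wells with 0.1% DMSO on each plate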
[5] = H69AR cell proliferation blockers – human, duplicate replicates, primary screen (AID 580;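 active = viability at or under a set limit in both replicates, limit being median viability minus 3 SD, cut at about 48% in these data, passing the limit was not always enough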;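 also: 100% = mean luminescence of untreated wells and 0% = no signal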); conditions: H69AR lung tumor cells viability, ATP luminescence, 72 h; at 10 µM; stronger effect = lower value
[6] = MRP1 drug-resistance reversers in H69AR cells – cell-based, doxorubicin co-treatment, pilot screen (AID 601;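 active = viability loss from added drug above about 55%, and viability with drug at most 40%, in both replicates, limit read from the data, passing the limit was not always enough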); conditions: CellTiter-Glo, 72 h, at 10 µM; for differential viability (reversal): stronger effect = higher value
[7] = yeast transport mutant growth inhibition pilot in 384-well plates, post-Golgi transport modulator project (AID 636; in the data active = inhibition above about 31%); conditions: absorbance 615 nm, about 18 h, stronger effect = higher value
[8] = growth suppression of yeast trafficking mutant, preliminary HTS, modulators of trafficking downstream of Golgi apparatus project, 1536-format plate, OD 615 nm (AID 637; in the data active = inhibition above about 30%); conditions: yeast transport mutant growth, absorbance 615 nm, 18 h; stronger effect = higher value
[9] = S. cerevisiae growth inhibition in permissive medium (OD615), pilot counter-assay for S. cerevisiae lifespan shortening project, permissive growth control (AID 705;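 active = growth inhibition above 25% in both replicates, a cutoff set 3 SD above the mean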); conditions: OD615, 24 h, at 10 µM, stronger effect = higher value
[10] = S. cerevisiae growth inhibition in restrictive medium, OD615, pilot screen, restrictive growth control, yeast lifespan reduction project (AID 706;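 active = growth inhibition above a set limit, 3 SD over mean compound inhibition, in both replicates, cut at about 43% in these data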;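 also: modified DeaD lifespan yeast strain shifted to restrictive glucose medium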); conditions: OD615, 48 h, at 10 µM, stronger effect = higher value
[11] = doxorubicin toxicity protection in MRP-1 cells – H69AR cells, CellTiter-Glo, duplicate, MRP-1 activator project, pilot screen (AID 807;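 active = viability increase at or above a cutoff of the median across tested compounds plus 3 SD, cut at about 8.5% in these data, passing the limit was not always enough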;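 also: compound pretreatment 18-22 h then 72 h combined with doxorubicin; 0% = doxorubicin alone and 100% = vehicle without doxorubicin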); conditions: H69AR viability with doxorubicin, CellTiter-Glo luminescence; at 10 µM; stronger effect = higher value
[12] = viability of HCT116 without oncogenic beta-catenin – human colon tumor cells, pilot screen (AID 823;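 active = cell viability at or below a set limit in both duplicate runs, the limit being the all-compound median minus 4 SD, cut at about 23% in these data, passing the limit was not always enough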;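 also: 0% = wells killed by 20 µM Hyamine and 100% = untreated DMSO cell wells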); conditions: HCT116 beta-catenin knockout viability, CellTiter-Glo, 60 h; at 10 µM; stronger effect = lower value
[13] = viability of PTEN-null HCT116 cells – cell-based, HCT116 clonal line, CellTiter-Glo, pilot screen (AID 824;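 active = viability at or below 27.92% in each of two runs, the all-compound median minus 4 SD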;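 also: 0% = 20 µM Hyamine control and 100% = vehicle cell control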); conditions: HCT116 PTEN-deleted viability, 60 h, at 10 µM, stronger effect = lower value
[14] = RAM pathway blockade in budding yeast – dse1pr::URA3 reporter, 5-FOA selection, pilot screen (AID 869;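 active = inhibition over a set limit, the all-compound mean plus 3 SD, in both replicate runs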;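 also: 0% = DMSO wells with no growth and 100% = 10 µM 1-NA-PP1 with full growth; RAM network block rescues cells from 5-FOA so hits raise OD615 growth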); conditions: S. cerevisiae dse1pr::URA3 5-FOA growth, OD615, 2 d; at 10 µM; stronger effect = higher value; strain carries analog-sensitive mutant Cbk1 kinase
[15] = RAM signaling pathway blockade in yeast – S. cerevisiae, Pdr1DBD-CYC8 efflux-inhibited sensitized strain, primary screen (AID 1298;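 active = RAM network inhibition above 8.4% in each of two replicates, 3 SD over the compound average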;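 also: 0% = DMSO untreated cells without growth and 100% = 10 µM 1-NA-PP1 full growth; higher means more yeast growth rescued from 5-FOA killing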); conditions: S. cerevisiae cbk1-as DSE1-URA3 strain, 5-FOA growth OD615, 2 d; at 50 µM; stronger effect = higher value
[16] = H69AR cells + 2 uM doxorubicin, measured here: viability with 2 uM doxorubicin, stronger effect = lower value
[17] = H69AR cells, compound alone cytotoxicity

Sequence of Receptor tyrosine-protein kinase erbB-2 (Homo sapiens) (P04626 whole entry, looked up): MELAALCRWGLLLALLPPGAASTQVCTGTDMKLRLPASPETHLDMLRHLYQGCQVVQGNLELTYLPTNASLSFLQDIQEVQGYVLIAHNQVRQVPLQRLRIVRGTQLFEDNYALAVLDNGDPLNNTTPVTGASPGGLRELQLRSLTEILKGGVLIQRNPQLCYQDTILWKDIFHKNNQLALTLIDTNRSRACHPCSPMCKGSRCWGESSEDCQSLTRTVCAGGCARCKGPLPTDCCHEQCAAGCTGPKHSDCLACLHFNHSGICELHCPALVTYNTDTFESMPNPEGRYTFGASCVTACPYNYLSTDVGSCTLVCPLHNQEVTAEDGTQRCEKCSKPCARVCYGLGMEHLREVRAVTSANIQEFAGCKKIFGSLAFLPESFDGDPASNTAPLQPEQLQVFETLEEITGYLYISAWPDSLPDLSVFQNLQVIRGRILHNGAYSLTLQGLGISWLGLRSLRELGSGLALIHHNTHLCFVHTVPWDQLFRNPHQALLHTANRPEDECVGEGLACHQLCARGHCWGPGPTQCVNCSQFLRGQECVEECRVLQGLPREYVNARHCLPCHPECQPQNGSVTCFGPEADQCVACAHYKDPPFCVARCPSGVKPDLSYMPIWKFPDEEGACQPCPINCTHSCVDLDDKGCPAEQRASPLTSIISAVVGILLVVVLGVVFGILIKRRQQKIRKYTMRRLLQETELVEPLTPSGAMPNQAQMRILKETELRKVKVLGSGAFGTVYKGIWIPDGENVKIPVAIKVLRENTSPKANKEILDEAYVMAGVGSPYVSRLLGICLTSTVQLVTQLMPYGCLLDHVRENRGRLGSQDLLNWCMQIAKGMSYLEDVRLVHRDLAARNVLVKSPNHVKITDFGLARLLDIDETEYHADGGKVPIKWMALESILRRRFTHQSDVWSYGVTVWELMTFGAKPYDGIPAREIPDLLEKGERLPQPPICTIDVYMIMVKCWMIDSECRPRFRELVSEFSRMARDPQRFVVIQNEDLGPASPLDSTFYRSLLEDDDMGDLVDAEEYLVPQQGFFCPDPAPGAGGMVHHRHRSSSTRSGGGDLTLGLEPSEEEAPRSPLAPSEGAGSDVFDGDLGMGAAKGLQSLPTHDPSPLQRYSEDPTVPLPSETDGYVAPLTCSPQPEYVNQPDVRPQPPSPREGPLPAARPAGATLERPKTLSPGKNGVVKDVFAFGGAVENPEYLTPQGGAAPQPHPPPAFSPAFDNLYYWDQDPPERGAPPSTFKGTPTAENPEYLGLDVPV

CC(C)c1ccc(C(O)c2cnc(C(C)C)n2C)cc1 (stereo not drawn)
viability [1]: 112%
Her2 level [2]: 92% (inactive)
viability [3]: 112% (inactive)
viability [4]: 116% (inactive)
viability [5]: 88.1% (inactive)
differential viability (reversal) ([6]; H69AR cells + 2 uM doxorubicin): 6.51% (inactive)
viability [6, 16]: 81.6%
viability [6, 17]: 88.1%
inhibition [7]: -4.13% (inactive)
inhibition [8]: 2.5% (inactive)
growth inhibition [9]: -6.82% (inactive)
growth inhibition [10]: -0.345% (inactive)
viability increase [11]: 0.64% (inactive)
viability [12]: 96.4% (inactive)
viability [13]: 91% (inactive)
inhibition [14]: 0.355% (inactive)
RAM network inhibition [15]: 1.77% (inactive)

CCOC(=O)c1sc(NC(=O)c2noc3c2CCCC3)c(C(=O)OCC)c1C
viability [1]: 69.5%
Her2 level [2]: 83% (inactive)
viability [3]: 69.5% (inactive)
viability [4]: 85% (inactive)
viability [5]: 67.8% (inactive)
differential viability (reversal) ([6]; H69AR cells + 2 uM doxorubicin): -13.2% (inactive)
viability [6, 16]: 81%
viability [6, 17]: 67.8%
inhibition [7]: 1.41% (inactive)
inhibition [8]: -4.17% (inactive)
growth inhibition [9]: -0.315% (inactive)
growth inhibition [10]: -5.25% (inactive)
viability increase [11]: -3.88% (inactive)
viability [12]: 55.2% (inactive)
viability [13]: 55.8% (inactive)
inhibition [14]: 0.47% (inactive)
RAM network inhibition [15]: 2.96% (inactive)

COCCn1c(=N)c(C(=O)NCCc2ccccc2)cc2c(=O)n3cccc(C)c3nc21
viability [1]: 63.5%
Her2 level [2]: 69% (inactive)
viability [3]: 63.5% (inactive)
viability [4]: 86.6% (inactive)
viability [5]: 92.5% (inactive)
differential viability (reversal) ([6]; H69AR cells + 2 uM doxorubicin): 15.7% (inactive)
viability [6, 16]: 76.8%
viability [6, 17]: 92.5%
inhibition [7]: -0.38% (inactive)
inhibition [8]: -8.83% (inactive)
growth inhibition [9]: 1.32% (inactive)
growth inhibition [10]: -10.6% (inactive)
viability increase [11]: -4.45% (inactive)
viability [12]: 66.8% (inactive)
viability [13]: 68.5% (inactive)
inhibition [14]: 0.64% (inactive)
RAM network inhibition [15]: 0.2% (inactive)

Cc1noc(/C=C/N(C)C)c1S(=O)(=O)N1CCCC(C(=O)NCCC2=CCCCC2)C1 (stereo not drawn)
viability [1]: 94.5%
Her2 level [2]: 79% (inactive)
viability [3]: 94.5% (inactive)
viability [4]: 79.7% (inactive)
viability [5]: 104% (inactive)
differential viability (reversal) ([6]; H69AR cells + 2 uM doxorubicin): 15.8% (inactive)
viability [6, 16]: 88.7%
viability [6, 17]: 104%
inhibition [7]: -1.87% (inactive)
inhibition [8]: -1.31% (inactive)
growth inhibition [9]: -0.38% (inactive)
growth inhibition [10]: -11.2% (inactive)
viability increase [11]: 2.75% (inactive)
viability [12]: 92.1% (inactive)
viability [13]: 72.8% (inactive)
inhibition [14]: 1.23% (inactive)
RAM network inhibition [15]: 6.39% (inactive)

CN1CCC(NC(=O)c2cccs2)CC1
viability [1]: 106%
Her2 level [2]: 90% (inactive)
viability [3]: 106% (inactive)
viability [4]: 84.7% (inactive)
viability [5]: 91% (inactive)
differential viability (reversal) ([6]; H69AR cells + 2 uM doxorubicin): 7.9% (inactive)
viability [6, 16]: 83.1%
viability [6, 17]: 91%
inhibition [7]: -4.13% (inactive)
inhibition [8]: 7.5% (inactive)
growth inhibition [9]: 9.33% (inactive)
growth inhibition [10]: 17.3% (inactive)
viability increase [11]: -0.16% (inactive)
viability [12]: 96.7% (inactive)
viability [13]: 94.9% (inactive)
inhibition [14]: 0.86% (inactive)
RAM network inhibition [15]: 1.18% (inactive)

COc1cccc(-c2nc3n(n2)C(c2cccs2)C(C(=O)Nc2cccnc2)=C(C)N3)c1 (stereo not drawn)
viability [1]: 78%
Her2 level [2]: 79% (inactive)
viability [3]: 78% (inactive)
viability [4]: 83.2% (inactive)
viability [5]: 101% (inactive)
differential viability (reversal) ([6]; H69AR cells + 2 uM doxorubicin): -5.46% (inactive)
viability [6, 16]: 107%
viability [6, 17]: 101%
inhibition [7]: -2.93% (inactive)
inhibition [8]: -0.67% (inactive)
growth inhibition [9]: -13.1% (inactive)
growth inhibition [10]: -6.04% (inactive)
viability increase [11]: -2.26% (inactive)
viability [12]: 87.2% (inactive)
viability [13]: 93% (inactive)
inhibition [14]: -0.145% (inactive)
RAM network inhibition [15]: 5.84% (inactive)

COc1ccccc1NCN1C(=O)CCC1=O
viability [1]: 102%
Her2 level [2]: 98% (inactive)
viability [3]: 102% (inactive)
viability [4]: 104% (inactive)
viability [5]: 82.4% (inactive)
differential viability (reversal) ([6]; H69AR cells + 2 uM doxorubicin): -20.8% (inactive)
viability [6, 16]: 103%
viability [6, 17]: 82.4%
inhibition [7]: -7.47% (inactive)
inhibition [8]: 2% (inactive)
growth inhibition [9]: -9.71% (inactive)
growth inhibition [10]: 1.64% (inactive)
viability increase [11]: -0.43% (inactive)
viability [12]: 102% (inactive)
viability [13]: 95.5% (inactive)
inhibition [14]: 1.98% (inactive)
RAM network inhibition [15]: 3.27% (inactive)

COc1ccc(CNc2oc(-c3ccccc3)nc2C#N)cc1
viability [1]: 88.5%
Her2 level [2]: 83.5% (inactive)
viability [3]: 88.5% (inactive)
viability [4]: 69.7% (inactive)
viability [5]: 103% (inactive)
differential viability (reversal) ([6]; H69AR cells + 2 uM doxorubicin): 0.495% (inactive)
viability [6, 16]: 102%
viability [6, 17]: 103%
inhibition [7]: 4.27% (inactive)
inhibition [8]: -4.92% (inactive)
growth inhibition [9]: 0.305% (inactive)
growth inhibition [10]: 12.3% (inactive)
viability increase [11]: 2.09% (inactive)
viability [12]: 98.8% (inactive)
viability [13]: 98.6% (inactive)
inhibition [14]: 0.335% (inactive)
RAM network inhibition [15]: 4.07% (inactive)

COc1ccc(C(c2sc3nc(C)nn3c2O)N2CCCCC2)cc1 (stereo not drawn)
viability [1]: 90%
Her2 level [2]: 94.5% (inactive)
viability [3]: 90% (inactive)
viability [4]: 111% (inactive)
viability [5]: 81.8% (inactive)
differential viability (reversal) ([6]; H69AR cells + 2 uM doxorubicin): -13.7% (inactive)
viability [6, 16]: 95.5%
viability [6, 17]: 81.8%
inhibition [7]: -2.95% (inactive)
inhibition [8]: 1% (inactive)
growth inhibition [9]: -3.33% (inactive)
growth inhibition [10]: 8.2% (inactive)
viability increase [11]: -1.47% (inactive)
viability [12]: 100% (inactive)
viability [13]: 95.2% (inactive)
inhibition [14]: 0.45% (inactive)
RAM network inhibition [15]: 3.51% (inactive)
